This is a sample that favours compounds with a hit; in the whole collection about 9.2% have one here.
NPC1 promoter act – activates the NPC1 promoter | Huh7 NPC1 promoter luciferase reporter, 24 h | Potency, µM (titrated, usually from 9.22 µM), most hits filed as activators | actives 2.4% (n = 320,000) | AID 485313; note: nearly all actives have a fitted effect of over 60% in size
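Readout is luciferase luminescence, reflecting NPC1 promoter activation in stably transfected Huh7 cells after 24 h compound exposure at 37 °C in reduced-serum medium with 10% FBS.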
ELG1 genotoxic – inducers of genotoxicity in HEK293T ELG1-luciferase cells; HEK293T ELG1-luciferase reporter, luminescence, 16 h; Potency, µM (doses to about 46 µM), hits mostly activators; actives 1.3% (n = 330,000); AID 504466; note: nearly all actives have a fitted effect of over 60% in size
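HEK293T cells expressing luciferase-tagged ELG1 were exposed to compound or DMSO vehicle for 16 hr at 37 °C and 5% CO2. Luciferase activity was then measured with ONE-Glo after 30 min at room temperature.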
SMN2 splice up – increases expression of the SMN2 splice variant | HEK293 SMN2-luciferase splicing reporter, luminescence, 30-36 h | Potency, µM (top dose mostly 46.1 µM), most hits filed as activators | actives 2.8% (n = 210,000) | AID 1458; note: nearly all actives have a fitted effect of over 55% in size
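HEK293 cells carry an SMN2 […]–luciferase reporter in which exon 7 inclusion puts luciferase in frame. Cells were plated 10-12 h before compound addition, then incubated 30-36 h at 37C. ONE-Glo luminescence was read; sodium butyrate at 4.5 mM final served as control.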
FLuc counter – firefly luciferase modulation, counter-screen for miR-21 project; Potency, µM (highest dose often 57.5 µM), usual class: inhibitors; P08659; purified FLuc, Km substrates, luminescence inhibition; actives 6.9% (n = 360,000); note: nearly all actives have a fitted effect of over 55% in size
Target sequence (P08659 whole entry, looked up): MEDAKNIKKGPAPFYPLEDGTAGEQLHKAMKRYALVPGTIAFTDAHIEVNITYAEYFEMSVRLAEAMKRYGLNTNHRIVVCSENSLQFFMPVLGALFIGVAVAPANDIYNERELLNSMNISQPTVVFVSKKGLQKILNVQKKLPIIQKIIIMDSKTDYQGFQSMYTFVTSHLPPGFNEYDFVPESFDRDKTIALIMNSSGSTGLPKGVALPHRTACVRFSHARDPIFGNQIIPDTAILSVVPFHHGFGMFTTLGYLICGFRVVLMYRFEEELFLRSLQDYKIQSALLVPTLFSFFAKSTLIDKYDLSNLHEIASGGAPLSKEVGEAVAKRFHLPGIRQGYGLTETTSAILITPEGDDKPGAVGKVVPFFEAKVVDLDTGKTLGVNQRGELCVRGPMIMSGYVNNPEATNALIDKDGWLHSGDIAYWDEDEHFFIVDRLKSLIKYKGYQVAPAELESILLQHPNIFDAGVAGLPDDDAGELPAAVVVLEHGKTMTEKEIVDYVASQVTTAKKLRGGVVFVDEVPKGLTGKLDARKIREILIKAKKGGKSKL
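Biochemical qHTS of compounds, final roughly 60 µM downward over six points, against 10 nM purified firefly luciferase using Km concentrations of substrates (10 uM D-luciferin, 10 uM ATP) in Tris acetate pH 7.5 buffer; luminescence output.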
ELG1 DNA repair – inhibitors of ELG1-dependent DNA repair in HEK293T cells | actives 2.3% (n = 330,000) | Potency, µM (doses to about 46.1 µM), actives largely listed as inhibitors | HEK293T ELG1-luciferase reporter, luminescence, 16 h; DNA damage induced by 5-fluorouridine; note: nearly all actives have a fitted effect of over 55% in size
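Reporter activity after DNA damage by 5-fluorouridine is monitored. Compound-treated cells incubate 16 hr at 37 °C, then ONE-Glo is added for 30 min before luminescence reading.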
Rab9 promoter act – Rab9 promoter activation; actives 2.8% (n = 320,000); Huh7 Rab9 promoter-luciferase reporter, luminescence, 24 h; Potency, µM (titrated, usually from 9.22 µM), actives largely listed as activators; AID 485297; note: nearly all actives have a fitted effect of over 60% in size
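Steps: seed 1500 Huh7 Rab9-luc cells per well, rest 2 h at 37 °C; add compound in DMSO; incubate 24 h; add luciferase reagent, 10 min ambient; read luminescence.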
Hits are given with their value; [ ] = dose if it differs, or a comment. Calls come from the whole dose curve; as a rule, active = well fitted curve in the direction sought with a large enough effect; inconclusive = small, poorly fitted or top-dose-only effect, or another doubt; inactive = no such curve, though single readings can be large; an effect the other way counts as inactive or inconclusive.

O=C(NCCCn1ccnc1)c1cn(-c2ccccc2)nc1-c1ccc(F)cc1 was read as NPC1 promoter act inactive, ELG1 genotoxic inactive, SMN2 splice up inactive, FLuc counter 11µM, ELG1 DNA repair inactive and Rab9 promoter act inactive.
For CCC(C)NC(=O)c1ccccc1NC(=O)C1COc2ccccc2O1 (stereo not drawn) the results were NPC1 promoter act inactive, ELG1 genotoxic inactive, FLuc counter inactive, ELG1 DNA repair inconclusive and Rab9 promoter act inactive.
O=C1CSC(=S)N1/N=C/c1ccc2c(c1)OCCO2 was read as NPC1 promoter act inactive, ELG1 genotoxic inactive, FLuc counter 17µM, ELG1 DNA repair inactive and Rab9 promoter act inactive.
Screening CCCN(CCC)S(=O)(=O)c1cccc(C(=O)Nc2ccc3c(c2)OCO3)c1 returned NPC1 promoter act inactive, ELG1 genotoxic inactive, SMN2 splice up inactive, FLuc counter inactive, ELG1 DNA repair inconclusive and Rab9 promoter act inactive.
CCC1OC(=O)C(C)[C@@H](O[C@H]2C[C@@](C)(OC)C(O)C(C)O2)C(C)[C@@H](O[C@@H]2OC(C)CC(N(C)C)C2O)[C@@](C)(O)CC(C)C2NC(COCCOC)O[C@H](C2C)[C@@]1(C)O (stereo partly drawn) was read as SMN2 splice up inactive.
`CCCCC(CC)C(=O)Nc1ccc(C)c(O)c1` (stereo not drawn) gave NPC1 promoter act inactive, ELG1 genotoxic inactive, SMN2 splice up inactive, FLuc counter inactive, ELG1 DNA repair inactive and Rab9 promoter act inactive.
For Cc1cc(C)c(S(=O)(=O)c2ccccc2C(C)C)c(=O)[nH]1 the results were NPC1 promoter act inactive, ELG1 genotoxic inactive, FLuc counter inactive, ELG1 DNA repair inactive and Rab9 promoter act inactive.
For CCOc1ccc(C(=O)c2ccccc2C(=O)O)cc1OCC the results were NPC1 promoter act inactive, ELG1 genotoxic inactive, SMN2 splice up inactive, FLuc counter inactive, ELG1 DNA repair inactive and Rab9 promoter act inactive.
For COc1ccc(-c2cc3ccccc3cn2)cc1 the results were NPC1 promoter act 0.63µM, ELG1 genotoxic 2.6µM, FLuc counter 0.85µM, ELG1 DNA repair inconclusive and Rab9 promoter act 0.63µM.
CNC(=O)C(=O)Nc1nc(C23CC4CC(CC(C4)C2)C3)cs1 was read as NPC1 promoter act inconclusive, ELG1 genotoxic inactive, FLuc counter inactive, ELG1 DNA repair inconclusive and Rab9 promoter act 3.16µM.
Screening C/C(=N\Nc1ccc(Cl)c(C(=O)O)c1)c1ccc(N2CCOCC2)cc1 returned NPC1 promoter act inactive, ELG1 genotoxic inconclusive, FLuc counter 24µM, ELG1 DNA repair inconclusive and Rab9 promoter act inconclusive.
`COCc1ccc(C(=O)N(C)CC2CCCN(CCc3ccc(Cl)cc3)C2)o1` (stereo not drawn) gave NPC1 promoter act inactive, ELG1 genotoxic inactive, FLuc counter inactive, ELG1 DNA repair inactive and Rab9 promoter act inactive.
`Fc1cccc(NCc2cn3ccccc3n2)c1` gave NPC1 promoter act 1.78µM, ELG1 genotoxic 2.31µM, SMN2 splice up 2.51µM, FLuc counter 9.53µM, ELG1 DNA repair inconclusive and Rab9 promoter act 0.794µM.
CCOC(=O)[C@H](CCc1ccccc1)N[C@@H](C)C(=O)N1[C@H](C(=O)O)C[C@H]2CCCC[C@@H]21 was read as NPC1 promoter act inactive, SMN2 splice up inactive and Rab9 promoter act inactive.
Cc1cc(C)n(CC(C)(O)c2ccccc2)n1 (stereo not drawn) was read as NPC1 promoter act inactive, ELG1 genotoxic inactive, FLuc counter inactive, ELG1 DNA repair inactive and Rab9 promoter act inactive.
For Cc1nc(-c2ccccc2)nc2[nH]ccc(=O)c12 the results were NPC1 promoter act inactive, ELG1 genotoxic inconclusive, SMN2 splice up inconclusive, FLuc counter 12µM, ELG1 DNA repair inconclusive and Rab9 promoter act inconclusive.
`CN(C)S(=O)(=O)c1ccc(Cl)c(NC(=O)COC(=O)/C=C/c2cnc3ccccc3n2)c1` gave NPC1 promoter act inactive, ELG1 genotoxic inactive, FLuc counter 10.7µM, ELG1 DNA repair inactive and Rab9 promoter act inactive.
Cc1ccccc1Nc1nc(N)nc(CSc2n[nH]c(N)n2)n1 was read as NPC1 promoter act inactive, ELG1 genotoxic inactive, FLuc counter inactive, ELG1 DNA repair inactive and Rab9 promoter act inactive.
`CCC(=O)Nc1ccc(-c2ccc(N3CCC(C)CC3)nn2)cc1` gave NPC1 promoter act 2.8µM, ELG1 genotoxic inconclusive, FLuc counter 9.5µM, ELG1 DNA repair inconclusive and Rab9 promoter act 1.4µM.
`FC(F)(F)c1cccc(-c2nc3nc(Cl)c(Cl)nc3[nH]2)c1` gave NPC1 promoter act inconclusive, ELG1 genotoxic inactive, SMN2 splice up inactive[9.22 µM], FLuc counter 4.3µM, ELG1 DNA repair inconclusive and Rab9 promoter act inconclusive.
COc1ccc(NC(=S)Nc2ccc(S(N)(=O)=O)cc2)c(OC)c1 was read as NPC1 promoter act inactive, ELG1 genotoxic inactive, FLuc counter inactive, ELG1 DNA repair inactive and Rab9 promoter act inactive.
Cc1csc(NC(=O)c2ccoc2C)n1 was read as NPC1 promoter act inconclusive, ELG1 genotoxic inconclusive, SMN2 splice up 13µM, FLuc counter inconclusive, ELG1 DNA repair inconclusive and Rab9 promoter act inconclusive.
c1ccc2[nH]c3cc4ncnc4cc3nc2c1 was read as NPC1 promoter act inactive, ELG1 genotoxic inactive, SMN2 splice up inconclusive, FLuc counter inconclusive, ELG1 DNA repair inconclusive and Rab9 promoter act inconclusive.
O=C(Nc1nnc(-c2ccc3c(c2)CCCC3)o1)c1c(F)cccc1F was read as NPC1 promoter act inactive, ELG1 genotoxic inactive, SMN2 splice up inactive, FLuc counter 15.1µM, ELG1 DNA repair inconclusive and Rab9 promoter act inactive.
Screening O=C(C1CCN(S(=O)(=O)c2cccc3cccnc23)CC1)N1CC=C(c2ccccc2)CC1 returned NPC1 promoter act inactive, ELG1 genotoxic inactive, SMN2 splice up inactive, FLuc counter inactive, ELG1 DNA repair 23µM and Rab9 promoter act inactive.
Cc1ccc(C(=O)N2CCN(c3ccc([N+](=O)[O-])cc3-n3cccc3)CC2)cc1 was read as NPC1 promoter act inactive, ELG1 genotoxic inactive, FLuc counter inactive, ELG1 DNA repair inactive and Rab9 promoter act inactive.
COC(=O)C1CCN(C(=O)c2ccc3nccnc3c2)CC1 was read as NPC1 promoter act inactive, ELG1 genotoxic inactive, FLuc counter inactive, ELG1 DNA repair inactive and Rab9 promoter act inactive.
`S=C([S-])NCCNC(=S)[S-].[Zn+2]` gave SMN2 splice up inactive.
For O=C(NC(=S)NC1CCCCC1)c1ccccc1 the results were NPC1 promoter act inconclusive, ELG1 genotoxic inconclusive, FLuc counter 15µM, ELG1 DNA repair inconclusive and Rab9 promoter act inconclusive.
Screening CCC(=O)N1CCC2(CC1)Oc1ccc(F)cc1C(=O)C21CC(c2ccc(Cl)cc2)=NO1 (stereo not drawn) returned NPC1 promoter act inactive, ELG1 genotoxic inactive, FLuc counter inactive, ELG1 DNA repair inactive and Rab9 promoter act inactive.
Screening CN(CC(=O)Nc1c(Cl)cccc1Cl)C(=O)c1cc2ccccc2cc1O returned NPC1 promoter act inactive, ELG1 genotoxic inactive, FLuc counter inactive, ELG1 DNA repair inactive and Rab9 promoter act inactive.

High-throughput results deposited in PubChem by National Center for Advancing Translational Sciences (NCATS).
